Bioassay records from PubChem BioAssay.
gsp agonist = activates gsp, the McCune-Albright syndrome mutation; 340,000 compounds, 0.13% hits; gsp mutant cells, cAMP HTRF, 30 min; Potency, µM (doses to about 76.9 µM), actives largely listed as activators; active = well fitted activation curve with a large enough effect; inconclusive = small, poorly fitted or top-dose-only effect, or another doubt; inactive = no such curve, though single readings can be large or run the other way; cell line not stated here;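 note: phosphodiesterase inhibitor Ro 20-1724 added with compounds to block cAMP breakdown; nearly all actives have a fitted effect of over 60% in size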
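Cells stably selected in G418 were plated at 2000/well, grown 16-24 hr, then given compounds in DMSO with the PDE inhibitor […] (300 uM solution added) for 30 min at 37C; cAMP was read by HTRF.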
PTHR1 ag = activates the human parathyroid hormone receptor PTHR1. HEK293 GP2 PTHR1 cells, GloSensor cAMP luminescence, 1 h. Q03431. AID 743266. Potency, µM (series often up to 115 µM), hits mostly activators. 410,000 compounds, 0.075% hits; note: nearly all actives have a fitted effect of over 55% in size
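HEK-293-derived GP2 cells expressing PTHR1 and a GloSensor cAMP reporter, 3,000/well, plated overnight, given luciferin plus IBMX (each 0.5 mM as added) for 1 h at 37 °C, then compound for 1 h at 37 °C. Luminescence was read after 15 min at room temperature.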
gsp antagonist = antagonists of gsp mutant (McCune-Albright syndrome). 340,000 compounds, 0.4% hits. gsp-mutant cells, cAMP HTRF, 30 min. AID 624288. Potency, µM (series often up to 76.9 µM), hits mostly inhibitors; calls by dose curve; cell line not stated here;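 note: intracellular cAMP measured with PDE inhibitor Ro 20-1724 present during compound exposure; nearly all actives have a fitted effect of over 65% in size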
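HTRF cAMP measurement after 30 min RT detection following 30 min, 37C compound treatment alongside […] (added as 300 uM solution) in G418-selected cells seeded at 2000/well and grown 16–24 h.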
RXFP1 antag = blocks the human relaxin receptor RXFP1. activity change, negative = inhibition, % at 57.5 µM. HEK293-RXFP1, relaxin-stimulated cAMP HTRF, 30 min; hits give low values. 350,000 compounds, 0.59% hits. AID 1259400. Q9HBX9;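 active = activity change of -60% or lower, but not beyond a set lower limit; inconclusive = change between -60% and -40%, or beyond the set limit; inactive = change above -40%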
Target sequence (Q9HBX9 whole entry, looked up): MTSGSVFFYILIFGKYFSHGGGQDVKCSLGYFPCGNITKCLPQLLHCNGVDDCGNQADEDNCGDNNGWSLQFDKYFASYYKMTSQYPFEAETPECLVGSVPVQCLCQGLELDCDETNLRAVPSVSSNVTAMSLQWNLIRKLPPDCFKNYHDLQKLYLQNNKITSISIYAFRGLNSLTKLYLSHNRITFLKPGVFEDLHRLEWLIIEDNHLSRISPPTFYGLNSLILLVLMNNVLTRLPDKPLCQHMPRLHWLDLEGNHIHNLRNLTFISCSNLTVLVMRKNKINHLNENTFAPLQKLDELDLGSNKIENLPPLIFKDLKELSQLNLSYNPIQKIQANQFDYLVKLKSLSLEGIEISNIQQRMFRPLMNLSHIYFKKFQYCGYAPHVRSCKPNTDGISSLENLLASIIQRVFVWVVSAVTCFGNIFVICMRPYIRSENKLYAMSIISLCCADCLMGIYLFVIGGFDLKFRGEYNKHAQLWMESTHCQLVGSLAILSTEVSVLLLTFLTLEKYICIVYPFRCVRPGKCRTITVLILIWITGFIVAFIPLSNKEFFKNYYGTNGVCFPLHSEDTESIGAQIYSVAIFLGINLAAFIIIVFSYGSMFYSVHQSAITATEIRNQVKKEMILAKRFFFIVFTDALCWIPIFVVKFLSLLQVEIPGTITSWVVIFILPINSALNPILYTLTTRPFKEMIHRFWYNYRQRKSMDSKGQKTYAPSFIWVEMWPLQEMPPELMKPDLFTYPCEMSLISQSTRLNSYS
RXFP1 agonist = agonists of human relaxin receptor RXFP1 | HEK293T-RXFP1 cAMP TR-FRET, 30 min; response scale: percent of porcine relaxin response, buffer zero | Potency, µM (doses to about 57.5 µM), actives largely listed as activators | 370,000 compounds, 0.3% hits | AID 2676; note: nearly all actives have a fitted effect of over 60% in size
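Agonist response is measured as cAMP accumulation in an RXFP1-transfected HEK293T line under PDE4 inhibition. Values are scaled between buffer-only and 29 nM porcine relaxin, and EC50s come from standard Hill equation fits.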
Hits are given with their value; n = inactive; u = inconclusive; x = no result given; [ ] = another dose, or the depositor's remark. Compounds with a hit are over-represented: about 1% of the library has one in this group of screens. Unless noted, calls come from the whole dose curve; as a rule, active = well fitted curve in the direction sought with a large enough effect; inconclusive = small, poorly fitted or top-dose-only effect, or another doubt; inactive = no such curve, though single readings can be large; an effect the other way counts as inactive or inconclusive.

SMILES	gsp agonist	PTHR1 ag	gsp antagonist	RXFP1 antag	RXFP1 agonist
CCOC(=O)c1c(C)[nH]c(CCC(=O)Nc2c(Cl)cc(OC)cc2OC)c1C	x	n	x	n	n
Cc1c(C(=O)Nc2cccc(-c3nc4ccccc4s3)c2)oc2ccc(F)cc12	x	n	x	x	n
O=C(CC1SC(=O)N(c2ccccc2)C1=O)Nc1ccc(Br)cc1 (centres undefined)	n[15.4 µM]	n	n	u	n
CCc1ccc(CN(C)C(=O)c2cc(COc3cccc4cnccc34)on2)cc1	n	n	35µM	n	n
CC(C)CCCC(C)NCCC(C)C (centres undefined)	x	x	x	n	x
CCC(Sc1ccc2nnc(-c3cccnc3)n2n1)C(=O)OC (centres undefined)	u	u	n	n	14µM
O=c1c2ccccc2[nH]c(=S)n1Cc1ccc2c(c1)OCO2	n[15.4 µM]	n	n	n	u
O=C(COC(=O)c1n[nH]c2ccccc12)Nc1ccccc1F	n[15.4 µM]	n	n	n	x
CNC(=O)COC(=O)/C=C/c1cn(-c2ccccc2)nc1-c1ccc2c(c1)OCCO2	n[15.4 µM]	n	n	n	n
CCc1ccccc1NC(=O)CSc1nc2ncccc2o1	x	n	x	x	n
O=C(CCCCCn1c(=S)[nH]c2ccccc2c1=O)NCc1ccc2c(c1)OCO2	n	n	n	-62	n
CCC1(CC)Cc2ccccc2-c2[nH]c(=S)[nH]c(=O)c21	6.31µM	n	n	n	x
CCC(C)NC(=O)C(Cc1ccccc1)NS(=O)(=O)c1ccc2c(c1)CCC(=O)N2 (centres undefined)	n	n	n	-71	n
COC(=O)c1ccc(NC(=O)CC2Nc3cc(C)c(C)cc3NC2=O)cc1 (centres undefined)	x	n	x	n	x
CC(=O)c1ccc(NC(=O)COCc2cc(-c3ccco3)on2)cc1	x	n	x	n	n
Cc1[nH]c(=S)c(C#N)c(C)c1CCC#N	u	n	n	-119	n
COc1ccc(NC(=O)COc2ccccc2C(N)=O)cc1S(=O)(=O)N1CCCCC1	n	n	x	n	x
CC(=O)N1CCOc2ccc(S(=O)(=O)NCCc3ccc(C)cc3)cc21	n	n	n	n	n
CC(NC(=O)C(=O)N1CCCCC1)C(c1cccs1)N1CCN(Cc2ccccc2)CC1 (centres undefined)	u	n	n	-66	n
COc1ccccc1NC(=O)COC(=O)c1c(C)nn(-c2ccccc2)c1C	n	n	32µM	n	n
CCN(c1cc(C)cc(C)c1)S(=O)(=O)c1nnc(NC(=O)c2ccccc2C)s1	x	n	x	n	n
COCCOCC(OC)OC	x	x	x	n	x
O=c1c(=O)n(-c2ccccc2)ccn1Cc1c(F)cccc1Cl	x	n	x	n	n
C=CCc1ccc(OCC(O)COc2ccc(CC=C)cc2OC)c(OC)c1	n	n	n	-69	n
CC1(C)Cc2c(sc3c2c2ncnn2c2nnc(SCC(=O)NCc4ccco4)n32)CO1	u	n	n	n	u
SMILES	gsp agonist	PTHR1 ag	gsp antagonist	RXFP1 antag	RXFP1 agonist
CC(=O)c1ccc(O)c(C(N)=O)c1	x	x	x	n	x
CCOC(=O)[C@H](CCc1ccccc1)N[C@@H](C)C(=O)N(CC(=O)O)C1Cc2ccccc2C1	x	x	x	n	x
O=[N+]([O-])c1ccc2nc(SCc3ccccc3Cl)sc2c1	n	n	25µM	n	n
O=[N+]([O-])c1cc2c(c(CSc3ncccn3)c1)OCOC2	n[15.4 µM]	n	n	n	14µM
OC[C@]1(O)OC[C@@H](O)[C@H](O)[C@@H]1O	x	x	x	n	x
CC(CNC(=O)CCCn1c(=O)c2cccn2c2ccccc21)c1ccccc1 (centres undefined)	x	n	x	-78	n
CC(=O)c1ccccc1NC(=O)COC(=O)c1c(C)nn(-c2ccccc2)c1C	n	n	u	n	n
COc1ccc(-n2c(Cc3cccn3C)nnc2SCC(=O)Nc2ccc3c(c2)OCCO3)cc1	n	n	n	n	n
CCCCN(CCN(CCCC)C(=O)N1CCOCC1)C(=O)N1CCOCC1	x	x	x	n	x
CCOC(=O)N1CCN(C(=O)CSCC(=O)Nc2nc(-c3ccc(-c4ccccc4)cc3)cs2)CC1	n	n	25µM	n	n
O=C(CC1SC(=O)N(c2ccccc2)C1=O)Nc1ccc(Cl)cc1 (centres undefined)	n[15.4 µM]	n	n	-70	n
Cc1cc(C)c(O)c(-c2cc(C(=O)Nc3ccc(S(=O)(=O)N4CCOCC4)cc3)[nH]n2)c1	n	n	28µM	n	n
COc1cccc(CNC(=O)CCc2c(C)nc3c4c(C)cc(C)nc4nn3c2C)c1	x	n	x	n	n
O=C(NC1CCCCCCC1)c1cc(COc2ccc3ncccc3c2)on1	n[15.4 µM]	n	39.8µM	n	n
O=C(C1CCCCC1)N(Cc1cccnc1)c1nc2c(F)cccc2s1	x	u	x	-72	n
CC(=O)c1sc(NC(=O)C(C)C)nc1C	u	n	n	n	8.9µM
CCCCNC(=O)c1ccc(Cn2c(=S)[nH]c3c([nH]c4ccc(OC)cc43)c2=O)cc1	n	n	n	-85	n
CO[C@@]1(NC(=O)CSC(F)F)C(=O)N2C(C(=O)O)=C(CSc3nnnn3CCO)CO[C@@H]21	x	x	x	n	x
Cc1ccc(CNC(=O)C2CCN(S(=O)(=O)c3c(C)noc3/C=C/N(C)C)CC2)cc1	n	n	n	-64	n
CN(Cc1cccc2cnccc12)C(=O)c1cc(COc2ccc(F)cc2F)on1	n	n	n	n	n
O=C1c2ccccc2C(=O)N1CCCCc1cn(C[C@H]2CC[C@@H]([C@@H]3CC[C@H](Cn4cc(CCCCN5C(=O)c6ccccc6C5=O)nn4)O3)O2)nn1	x	n	32µM	x	x
CCC(Oc1ccc(F)cc1)C(=O)Nc1nc(-c2ccc(F)cc2)ns1 (centres undefined)	x	n	x	-87	n
CCSc1nnc(NC(=O)C(CC)(C(F)(F)F)C(F)(F)F)s1	n	n	u	n	n
COc1ccc(NC(=O)c2oc3ccccc3c2NC(=O)C23CC4CC(CC(C4)C2)C3)c(OC)c1	x	n	x	x	u
COc1ccc2c(C)cc(SCC(=O)NC3CCCC3)nc2c1	11µM	n	n	n	x
CO/N=C(/C(=O)N[C@@H]1C(=O)N2C(C(=O)[O-])=C(C[n+]3ccn4ncccc43)CS[C@H]12)c1nsc(N)n1	x	x	x	n	x
Cc1ccnc(NS(=O)(=O)c2ccc(N3C(=O)c4ccccc4C3=O)cc2)n1	25µM	n	n	n	u
Cc1ccc(CC(=O)Nc2ccc(S(=O)(=O)Nc3nccc(C)n3)cc2)cc1	n	n	8.9µM	n	n
CCOc1ccccc1C(=O)Nc1ccc(S(=O)(=O)Nc2cc(OC)nc(OC)n2)cc1	20µM	n	n	n	u
O=c1oc2ccccc2c(NC2CCCCC2)c1NS(=O)(=O)c1ccc(F)c(Cl)c1	u	n	n	-63	n
